Source: PubChem BioAssay (NCATS)
Records with an inconclusive call do not appear. The source made the active and inactive calls. The call rests on the fitted dose curve; in most records, active means well fitted inhibition curve with a large enough effect; inconclusive means small, poorly fitted or top-dose-only effect; inactive means flat fitted curve, though single readings scatter.

experiment: qHTS for Inhibitors of Plasmodium falciparum (HB3) proliferation (AID 504318); further: nearly all actives have a fitted effect of over 60% in size; conditions: P. falciparum HB3 in erythrocytes, SYBR Green DNA, 72 h; series mostly up to 7.21 µM
In short: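 Parasite growth measured as SYBR Green DNA fluorescence (ex 485, em 535 nm) after overnight lysis following 72 h culture at 37 °C, 0.3% parasitemia, 2.5% hematocrit. Values normalized against DMSO and 0.29 uM artemisinin controls, with plate-stack correction.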

Potency, inactive:
COC(=O)C1=C(C(=O)OC)[C@@H]2Nc3ccccc3[C@@]23C[C@@H](C(=O)OC)N(S(=O)(=O)c2cccs2)C3=N1, CCOC(=O)CN1C(=O)N[C@@H](CCc2ccccc2)C(C(=O)OC)=C1C, CC(C)(C)OC(=O)NCCCC1=CC2=CC(=O)C(C)(OC(=O)c3cccs3)C(=O)C2=CO1 (stereo not drawn), COC(=O)C1=C(C(=O)OC)[C@@H]2N(Cc3ccccc3)c3ccccc3[C@@]23CCC(=O)N(CC2CCCCC2)C3=N1, COC(=O)[C@H]1[C@@H](C)N(Cc2ccccc2)C(=O)N[C@H]1c1cccc(C(F)(F)F)c1, CC1(OC(=O)C2CCCC2)C(=O)C=C2C=C(c3ccsc3)N(c3ccc(CO)cc3)C=C2C1=O (stereo not drawn), COC(=O)N[C@@H](c1cccc(C)c1)C(C(C)=O)C(=O)OC (stereo partly drawn), COC(=O)C1=C(C(=O)OC)[C@@H]2Nc3ccccc3[C@@]23C[C@@H](C(=O)OC)N(C(=O)c2ccc(Br)cc2)C3=N1, CCN(CC)CCCN1C=C2C(=O)C(C)(OC(=O)CCC(=O)OC)C(=O)C(Br)=C2C=C1c1ccc(OC)cc1 (stereo not drawn), C=CC1=C2C=C(C3CC3)N(Cc3ccco3)C=C2C(=O)C(C)(OC(=O)c2ccco2)C1=O (stereo not drawn), CCCCC1=CC2=C(c3ccco3)C(=O)C(C)(OC(=O)c3ccc(OC)cc3)C(=O)C2=CN1CCc1c[nH]c2ccccc12 (stereo not drawn), C=CCN1c2ccccc2[C@]23C[C@@H](C(=O)OC)N(C(C)=O)C2=NC(C(=O)OC)=C(C(=O)OC)[C@H]13, CCOC(=O)CN1C(=O)N[C@@H](CCc2ccccc2)[C@@H](C(=O)OC)[C@H]1C, CCN1C(=O)N[C@@H](c2cccc(F)c2)C(C(C)=O)=C1C, COc1cccc([C@@H]2Oc3ccc(Br)cc3C(=O)[C@@H]2OC(=O)Nc2cc(OC)c(OC)c(OC)c2)c1, C=CCN1c2ccccc2[C@]23C[C@@H](C(=O)OC)N(C(=O)COCc4ccccc4)C2=NC(C(=O)OC)=C(C(=O)OC)[C@H]13, COC(=O)CCC(=O)OC1(C)C(=O)C=C2C=C(C3CC3)N(CCN3CCOCC3)C=C2C1=O (stereo not drawn), CCCCC1=CC2=C(c3ccco3)C(=O)C(C)(OC(=O)c3ccc(OC)cc3)C(=O)C2=CN1C1CCCC1 (stereo not drawn), CC[C@@H](C)CN1C(=O)N[C@@H](c2ccccc2)C(C(C)=O)=C1C, CCN1C(=O)N[C@@H](c2cccs2)C(C(C)=O)=C1C, COC(=O)C1=C(C(=O)OC)[C@@H]2N(C)c3ccccc3[C@@]23C[C@@H](CO)N(C(=O)c2cc(C)oc2C)C3=N1, COC/C=C/C1=CC2=CC(=O)C(C)(OC(=O)c3cnc4ccccc4n3)C(=O)C2=CN1CCOC (stereo not drawn), COC(=O)C1=C(C)N(Cc2ccco2)C(=O)N[C@@H]1c1ccco1, COC(=O)CCCC1=CC2=C(c3ccccc3)C(=O)C(C)(OC(=O)C3CCCC3)C(=O)C2=CN1Cc1ccccc1 (stereo not drawn), COC(=O)C1=C(C(=O)OC)[C@@H]2N(C)c3ccc(OC)cc3[C@@]23C[C@@H](C(=O)OC)N(C(C)=O)C3=N1, CCCCC1=CC2=CC(=O)C(C)(OC(=O)CC)C(=O)C2=CN1CCCN(CC)CC (stereo not drawn), C=CCOC(=O)N[C@H](C(C(=O)OC)=C(C)NCc1ccccc1)c1ccc(C)cc1, CCN1C(=O)N[C@@H](c2cccc(C(F)(F)F)c2)C(C(=O)OC)=C1C, COC(=O)CCCC1=CC2=CC(=O)C(C)(OC(=O)c3cccs3)C(=O)C2=CN1Cc1ccccc1 (stereo not drawn), COC/C=C/C1=CC2=CC(=O)C(C)(OC(=O)c3cnc4ccccc4n3)C(=O)C2=CN1C1CCCC1 (stereo not drawn), COC(=O)CCCC1=CC2=CC(=O)C(C)(OC(=O)CCc3ccccc3)C(=O)C2=CO1 (stereo not drawn), CCN1C(=O)N[C@@H](c2cccs2)C(C(=O)OC)=C1C, CCCCC1=CC2=CC(=O)C(C)(OC(=O)CC)C(=O)C2=CN1Cc1ccccc1 (stereo not drawn)
